Results as given in PubChem BioAssay (NCATS).
Results filed as inconclusive are left out. Calls of active or inactive are those of the source. Calls come from the whole dose curve; as a rule, active = well fitted curve in the direction sought with a large enough effect; inconclusive = small, poorly fitted or top-dose-only effect, or another doubt; inactive = no such curve, though single readings can be large; an effect the other way counts as inactive or inconclusive.

Columns and labels:
[1] = molecular target: N-terminal Xaa-Pro-Lys N-methyltransferase 1 (Homo sapiens) (UniProt Q9BV86); assay: qHTS Assay for Inhibitors of N-terminal methyltransferase 1 (NTMT1): LOPAC validation of the NTMT1 SAHH-coupled ThioGlo3 Assay (AID 1347143);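 note: SAH from peptide methylation measured as thiol fluorescence via SAHH coupling and ThioGlo3; % is set by controls: 0 for no effect and ±100 for the full control effect; nearly all actives have a fitted effect of over 70% in size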
Outline: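 Steps: dispense 125nM NTMT1; pin-transfer test compounds at several concentrations, with 1uM RCC1-6 peptide as control; incubate 1 min; start with reagent holding 100uM SAM, 10uM SAHH, 15uM ThioGlo3; read at 0 and 30 min.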

[2] = system: Zika virus NS2B-NS3 protease (unlinked); assay: Optimization of GU AMC qHTS for Zika virus inhibitors: Unlinked NS2B-NS3 protease assay (AID 1347151);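 note: series mostly up to about 52 µM; 0% = no-inhibitor control and -100% = no-enzyme control; nearly all actives have a fitted effect of over 80% in size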
Outline: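 Unlinked protease (25 nM final); buffer 10 mM Tris-HCl pH 8.0 + 0.01% Tween 20; AMC substrate; 15 min RT, dark; Δfluorescence normalized to no-inhibitor/no-enzyme controls; 4-parameter Hill fit.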

[3] = system: Zika virus NS2B-NS3 protease; assay: Primary screen GU AMC qHTS for Zika virus inhibitors (AID 1347154);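 note: 0% = no-inhibitor control and -100% = no-enzyme control; nearly all actives have a fitted effect of over 70% in size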
Outline: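 Unlinked Zika NS2B hydrophilic domain–NS3 protease complex at 25 nM in 10 mM Tris-HCl pH 8.0, 0.01% Tween 20, with an AMC peptide substrate. Fluorescence change (340/450 nm) over 15 min at room temperature, normalized to controls, fitted to 4-parameter Hill.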

[4] = qHTS of pediatric cancer cell lines to identify multiple opportunities for drug repurposing: Confirmatory screen for BT-37 cells (AID 1347117);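 note: viability measured after 48 h of compound exposure; plate controls were DMSO for no effect and bortezomib for full effect; nearly all actives have a fitted effect of over 55% in size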
Outline: (§1)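 Viability after 48 h compound treatment at 37C, 500-1,000 cells/well, read as ATP luminescence with CellTiter-Glo. Primary screens used 11-point (MIPE, 0.78 nM-46 µM) or 8-point (NPC, 0.59 nM-46 µM) final concentrations; follow-up screens used 11-point dilutions.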

[5] = qHTS of pediatric cancer cell lines to identify multiple opportunities for drug repurposing: Confirmatory screen for MG 63 (6-TG R) cells (AID 1347119);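 note: plate controls were DMSO neutral control for no effect and bortezomib for full effect; nearly all actives have a fitted effect of over 55% in size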
Outline: as §1

[6] = qHTS of pediatric cancer cell lines to identify multiple opportunities for drug repurposing: Confirmatory screen for control Hh wild type fibroblast cells (AID 1347121);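 note: plate controls were DMSO for no effect and bortezomib for full effect; nearly all actives have a fitted effect of over 70% in size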
Outline: as §1

[7] = qHTS of pediatric cancer cell lines to identify multiple opportunities for drug repurposing: Confirmatory screen for U-2 OS cells (AID 1347122); conditions: outcome: dose series up to 45.9 µM;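 note: plate controls were DMSO for no effect and bortezomib for full effect; nearly all actives have a fitted effect of over 65% in size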
Outline: as §1

[8] = qHTS of pediatric cancer cell lines to identify multiple opportunities for drug repurposing: Confirmatory screen for Rh41 cells (AID 1347123);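 note: 48 h compound exposure; plate controls were DMSO for no effect and bortezomib for full effect; nearly all actives have a fitted effect of over 60% in size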
Outline: as §1

[9] = qHTS of pediatric cancer cell lines to identify multiple opportunities for drug repurposing: Confirmatory screen for RD cells (AID 1347124);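 note: cells exposed to compound for 48 h before viability readout; % is set by controls: 0 for no effect and ±100 for the full control effect; nearly all actives have a fitted effect of over 65% in size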
Outline: as §1

[10] = qHTS of pediatric cancer cell lines to identify multiple opportunities for drug repurposing: Confirmatory screen for Rh18 cells (AID 1347125); note: % is set by controls: 0 for no effect and ±100 for the full control effect; nearly all actives have a fitted effect of over 55% in size
Outline: as §1

[11] = qHTS of pediatric cancer cell lines to identify multiple opportunities for drug repurposing: Confirmatory screen for Rh30 cells (AID 1347126); note: % is set by controls: 0 for no effect and ±100 for the full control effect; nearly all actives have a fitted effect of over 55% in size
Outline: as §1

[12] = qHTS of pediatric cancer cell lines to identify multiple opportunities for drug repurposing: Confirmatory screen for Saos-2 cells (AID 1347127);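 note: plate controls were DMSO for no effect and bortezomib for full effect; nearly all actives have a fitted effect of over 60% in size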
Outline: as §1

[13] = qHTS of pediatric cancer cell lines to identify multiple opportunities for drug repurposing: Confirmatory screen for OHS-50 cells (AID 1347128)
Outline: as §1

[14] = qHTS of pediatric cancer cell lines to identify multiple opportunities for drug repurposing: Confirmatory screen for SK-N-SH cells (AID 1347129);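 note: cells exposed to compound for 48 h before viability read; plate controls were DMSO for no effect and bortezomib control for full effect; nearly all actives have a fitted effect of over 60% in size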
Outline: as §1

[15] = system: Zika virus NS2B-NS3 protease (unlinked complex); assay: Primary screen GU Rhodamine qHTS for Zika virus inhibitors: Unlinked NS2B-NS3 protease assay (AID 1347159); note: % is set by controls: 0 for no effect and ±100 for the full control effect; nearly all actives have a fitted effect of over 60% in size
Outline: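 Percent inhibition came from the 15-min rise in Rhodamine110 fluorescence (1.5 microM substrate, ~15% conversion), normalized to no-inhibitor and no-enzyme wells and Hill-fitted. Unlinked protease, 25 nM, pH 8.0 Tris buffer; compounds up to 114 microM, 15-min preincubation.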

[16] = qHTS of pediatric cancer cell lines to identify multiple opportunities for drug repurposing: Confirmatory screen for TC32 cells (AID 1347118);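 note: cells exposed to compound for 48 h before the read; % is set by controls: 0 for no effect and ±100 for the full control effect; nearly all actives have a fitted effect of over 65% in size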
Outline: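 Luminescent ATP read-out (CellTiter-Glo) of metabolically active TC32 cells after 48 h exposure. Concentration-response curves came from 11-point (MIPE, 0.78 nM–46 µM) or 8-point (NPC, 0.59 nM–46 µM) primary titrations; follow-up used 11 points.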

Chain of N-terminal Xaa-Pro-Lys N-methyltransferase 1 (Homo sapiens) (Q9BV86 whole entry, looked up): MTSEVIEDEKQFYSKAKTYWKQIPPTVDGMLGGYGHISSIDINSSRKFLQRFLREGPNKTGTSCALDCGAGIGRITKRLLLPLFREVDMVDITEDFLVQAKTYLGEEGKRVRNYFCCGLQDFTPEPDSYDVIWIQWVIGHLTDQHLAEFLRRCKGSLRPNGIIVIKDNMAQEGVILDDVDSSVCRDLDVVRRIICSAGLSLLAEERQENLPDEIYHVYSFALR

CC(=O)OCC(=O)[C@@]1(O)CC[C@H]2[C@@H]3CCC4=CC(=O)CC[C@]4(C)[C@H]3C(=O)C[C@@]21C
inactive: Potency [1] | Potency [2] | Potency [3]

CCCCN(CCCC)CC(O)c1cc(Cl)cc2c1-c1ccc(Cl)cc1/C2=C/c1ccc(Cl)cc1 (stereo not given)
inactive: Potency [1] | Potency [2] | Potency [3]

C[C@H](NC(CCc1ccccc1)C(=O)O)C(=O)N1CCC[C@H]1C(=O)O (stereo not given in full)
inactive: Potency [1] | Potency [2] | Potency [3]

CCN(CC)CCNC(=O)c1cc(Cl)c(N)cc1OC
inactive: Potency [4] | Potency [5] | outcome [6] | outcome [7] | outcome [8] | Potency [9] | outcome [10] | outcome [11] | outcome [12] | outcome [13] | outcome [14] | Potency [1] | Potency [2] | Potency [3] | Potency [15]

O=C1N=C(O)CN1/N=C/c1ccc(-c2ccc([N+](=O)[O-])cc2)o1
inactive: Potency [4] | Potency [16] | Potency [5] | outcome [6] | outcome [7] | Potency [9] | outcome [10] | outcome [11] | outcome [12] | outcome [13] | outcome [14] | Potency [2]

C[C@](N)(Cc1ccc(O)cc1)C(=O)O
inactive: activity change, negative = cytotoxic [4] -10.9% [at 5.01 µM] | Potency [16] | activity change, negative = cytotoxicity [5] 15.9% [at 5.01 µM] | activity, negative = cytotoxic [6] -2.45% [at 5.01 µM] | activity change, negative = cytotoxicity [7] 3.67% [at 5.01 µM] | activity change, negative = cytotoxic [8] 0% [at 5.01 µM] | activity change, negative = cytotoxic [9] 10.4% [at 5.01 µM] | activity change, negative = cytotoxic [10] 0.623% [at 5.01 µM] | activity change, negative = cytotoxic [11] 0% [at 5.01 µM] | activity change, negative = cytotoxic [12] 17.6% [at 5.01 µM] | activity change, negative = cytotoxic [14] 11.7% [at 5.03 µM] | Potency [1] | Potency [2] | activity change, negative = inhibition [3] -1.38% [at 4.99 µM]
